Pf growth 96h: Primary qHTS for delayed death inhibitors of the malarial parasite plastid, 96 hour incubation. P. falciparum luciferase reporter growth, 96 h. Potency, µM (top dose mostly 28.7 µM), inactives show at the top dose activity change, negative = inhibition, actives largely listed as inhibitors. 320,000 compounds, 6.9% hits. AID 504834, 2011; also: potency is read from the fitted curve at half-maximal effect; % is scaled to controls: 0 for no effect and ±100 for the full control effect
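Infected RBCs, 2% Hct / 0.05% parasitemia final; luciferase-reporter P. falciparum; cpd 96 h, 37 C, 5% CO2; luciferase detection reagent; luminescence.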
Shiga inhibitor: A qHTS for Small Molecule Inhibitors of Shiga Toxin; inhibition, % at 38.7 µM; 290,000 compounds, 9.2% hits; Vero cells, Shiga toxin protein synthesis inhibition reporter; in the data active = inhibition mostly above about 28%, no sharp cut-off; inactive = mostly below about 43%; also: 0% is about no effect
Pf growth 48h: Primary qHTS for delayed death inhibitors of the malarial parasite plastid, 48 hour incubation | P. falciparum luciferase growth in erythrocytes, 48 h | Potency, µM (series often up to 28.7 µM), for inactives: top-dose activity change, negative = inhibition, usual class: inhibitors | 310,000 compounds, 5.9% hits | AID 504832, 2011; also: potency is read from the fitted curve at half-maximal effect; % is scaled to controls: 0 for no effect and ±100 for the full control effect
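A one-generation exposure of luciferase-tagged malaria parasites in RPMI 1640/Albumax erythrocyte culture, 37 C and 5% CO2. Inhibition is inferred from decreased luminescence after adding detection reagent.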
CHX counter: Cycloheximide Counterscreen for Small Molecule Inhibitors of Shiga Toxin. cell reporter, cycloheximide protein synthesis inhibition counterscreen. max response, %. 300,000 compounds, 12% hits. AID 2314, 2010; in the data active = max response mostly above about 13%, no sharp cut-off; inactive = mostly below about 14%; also: read at 38.3 µM for the half of the compounds with a filed dose; 0% is about no effect
HCMV inh: qHTS Assay for inhibitors of the human cytomegalovirus (HCMV). 410,000 compounds, 4.5% hits. AID 1259415, 2018. HFF cells, HCMV-luciferase reporter, 72 h; active compounds read low. activity change, negative = inhibition, % at 57.5 µM; in the data active = activity change below about -60%; inconclusive = no clear call, values can overlap the other calls; inactive = above about -39%; also: % is scaled to controls: 0 for no effect and ±100 for the full control effect
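Steps: HFFs plated, 16 h 37C; compounds added; HCMV-luciferase added to MOI 1 PFU/cell; 72 h 37C; OneGlo reagent, 5 min room temperature; luminescence read, normalized to controls.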
HCV inh: qHTS Assay for Inhibitors of Hepatitis C Virus (HCV) | Potency, µM (top dose mostly 41.8 µM), for the others: at the highest dose activity change, negative = inhibition, most hits filed as inhibitors | Huh7.5.1 HCVcc-Cre infection, luciferase reporter, 44 h | 340,000 compounds, 3.4% hits | AID 651820, 2012; also: potency is read from the fitted curve at half-maximal effect; % is scaled to controls: 0 for no effect and ±100 for the full control effect
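Infectious HCV cell culture screen: compound-treated cells (1,000/well, pre-plated 4 h) are infected with HCVcc-Cre at roughly 0.5 moi and grown 44 h. Infection is quantified by luciferase signal after 15 min substrate incubation at room temperature.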
Active calls of the source: *; ? = inconclusive; · = no result given; + = active, no number; ! = repeats disagree. A selection: hits, their analogues and other compounds. The true share with any hit is near 21%. Unless noted, calls follow the shape of the dose curve; as a rule, active = well fitted inhibition curve with a large enough effect; inconclusive = small, poorly fitted or top-dose-only effect, or another doubt; inactive = no such curve, though single readings can be large or run the other way.

SMILES | Pf growth 96h | Shiga inhibitor | Pf growth 48h | CHX counter | HCMV inh | HCV inh
C#CC[N+]1(CC#Cc2cccc(C)c2)CCCCC1 | -12% | 18 | 1.5µM* | -3 | ? | -4%
COc1cccc(C2=NN(C(=O)CCCC(=O)O)C(c3cccs3)C2)c1 (centres undefined) | -9% | 41 | -8% | 10 | 0 | 16%
Cc1cc(Cl)ccc1NC(=O)CN1C(=O)CSc2ccc(S(=O)(=O)N(C)C)cc21 | · | · | · | · | -5 | ·
Cn1cccc1Cc1nnc(SCC(=O)Nc2ccc(Cl)cc2)n1-c1ccc(F)cc1 | -18% | -15 | ? | -3 | -6 | -8%
CN1C2CCC1/C(=C/c1cccn1C)C(=O)/C2=C\c1cccn1C | -2% | -19 | -17% | -5 | ? | ?
CCOC(=O)c1[nH]c2c(c1C)C(=O)CC(c1ccco1)C2 (centres undefined) | 14% | 9 | 13µM* | 6 | -81* | ?
Cc1cc(C(=O)COC(=O)c2ccco2)c(C)n1Cc1ccco1 | 57% | -12 | 134% | -2 | 3 | 8%
Cn1c(NC(=O)c2ccccc2C(F)(F)F)cc(=O)n(C)c1=O | 2% | -13 | 6% | -1 | -66* | 10%
Cc1ccc(C2Nc3ccccc3C(=O)N2Cc2ccco2)cc1 (centres undefined) | 15µM* | -4 | ? | 16 | 4 | -17%
CCN(CC)c1ccc2cc(NC(=O)CCC(=O)O)c(=O)oc2c1 | ? | -19 | ? | -6 | -66* | 4%
COc1ccccc1C(=O)NCCC(=O)Nc1ccc(S(=O)(=O)N2CC(C)CC(C)C2)cc1 (centres undefined) | 15µM* | · | ? | · | -25 | ?
Cc1ccc(C(=O)NCC(=O)Nc2ccc3c(c2)CCC3)cc1 | · | · | · | · | 70 | 11%
CCc1ccccc1NC(=O)CSc1nnc(COc2ccccc2Cl)o1 | · | · | · | · | -10 | ·
Cc1onc(-c2ccccc2Cl)c1C(=O)N1CCCCC1C (centres undefined) | ? | 3 | 12% | 1 | -1 | 21%
CN(C)/C=N/c1sc2c(c1C(N)=O)CCCC2 | 3% | 4 | ? | 17 | -22 | ?
CCCCn1c(=NC(=O)c2ccco2)c(C(=O)OCC)cc2c(=O)n3cccc(C)c3nc21 | 5.9µM* | 7 | 12µM* | -2 | -5 | ?
Cc1ccc(-n2cc(CNCC3CC(=O)N(C4CC4)C3)c(-c3cccc(C)c3)n2)cc1 (centres undefined) | 12µM* | 3 | ? | -2 | ? | -14%
Cc1ccccc1C(=O)Nc1ccnn1C1CCN(CCCc2ccccc2)CC1 | 15µM* | 9 | ? | 5 | · | ·
O=C(NCCS(=O)(=O)N1CCN(c2ccccc2)CC1)C1CCCC1 | -18% | · | 0% | · | -26 | 22%
CCSc1nnc(NC(=O)C2CCCCC2)s1 | · | 62* | 69% | 25* | 57 | 21%
COc1ccc(OC)c(Nc2ncnc3c2cnn3-c2ccc(C)cc2)c1 | · | · | · | · | 18 | ·
COc1ccc(-c2nnc(SCC(=O)Nc3ccccc3OC)o2)cc1 | ? | 58* | 175% | 25* | 180 | 6%
S=C(/N=c1/sccn1Cc1ccccc1)NC1CC1 | 12µM* | 29 | ? | 0 | ? | ?
CCCn1c(O)c2ccc(C(=O)N=NC(=O)c3cccnc3)cc2c1O | 75% | -26 | 39% | 1 | -32 | 4%
CCN(CC(=O)Nc1ccc2c(c1)CCC2)Cc1nc2ccccc2c(=O)[nH]1 | -24% | 55* | -16% | 9 | 38 | ?
SMILES | Pf growth 96h | Shiga inhibitor | Pf growth 48h | CHX counter | HCMV inh | HCV inh
CCOc1ccc(NC(=O)C2CCN(C(=O)NC3CCCCC3)CC2)cc1 | ? | -3 | ? | 0 | 22 | 9%
Cc1ccc(NC(=O)Cn2c(=O)cnc3ccccc32)cc1S(=O)(=O)N1CCCCC1 | ? | · | ? | · | ? | 11µM*
COc1ccc(CC(=O)NCCc2sc(-c3cccc(F)c3)nc2C)cc1 | · | · | · | · | -3 | ·
O=C(Cn1c(=O)n(Cc2ccco2)c(=O)c2ccc(C(=O)NC3CCCC3)cc21)Nc1ccc(F)cc1 | · | · | · | · | -13 | ·
O=C(CCc1nnc2n(Cc3ccccc3Cl)c(=O)c3ccccc3n12)Nc1ccc(F)cc1 | · | · | · | · | -11 | ·
COc1ccc(/C(=N/Nc2ncnc3ccccc23)C(=O)O)cc1 | 0% | 89* | ? | 47* | 87 | 3%
O=C(CCN1C(=O)C2C3C=CC(C3)C2C1=O)Nc1nccs1 (centres undefined) | ? | -4 | 23% | 8 | -69* | 25%
C=CCN1C(=O)C(CC(=O)O)S/C1=N/N=C/c1ccc(N(CC)CC)cc1 (centres undefined) | -27% | · | -29% | · | 0 | 18%
COC(=O)C(O)(c1ccc(NC(=O)NC2CCCCC2)cc1)C(F)(F)F (centres undefined) | 30% | 39* | 121% | 35* | -3 | 13%
Cn1nc(C(=O)NNC(=O)CCc2ccccc2Cl)c2ccccc2c1=O | ? | · | ? | · | -3 | 19%
COCCOC(=O)c1[nH]c2c(c1C)C(=O)C(C(=O)OC)C(C)C2 (centres undefined) | ? | 74* | · | 34* | 83 | -29%
CC1Cc2ccccc2N1C(=O)CSc1nc2ccccc2s1 (centres undefined) | ? | 41* | -26% | 24* | -26 | -9%
COc1ccc(C(=O)c2cn(Cc3cccc(C)c3)c3cc4c(cc3c2=O)OCCO4)cc1OC | · | · | · | · | -3 | ·
O=C(NCC1CCCO1)c1ccc(-c2ccccc2Cl)o1 (centres undefined) | 89% | · | 130% | · | 34 | 3%
O=C(Nc1c2c(nn1-c1ccc([N+](=O)[O-])cc1)CS(=O)(=O)C2)c1ccccc1F | -6% | -6 | 20% | 8 | 2 | 8%
COc1cccc(-c2nc(-c3ccc(NC(=O)c4cccnc4)cc3)no2)c1 | 12µM* | -12 | ? | -3 | -6 | 2%
COc1cc(C(=O)N/N=C/c2ccsc2C)cc(OC)c1OC | ? | -16 | -19% | 1 | -79* | ?
Cc1c(C(=O)N(Cc2cccc(F)c2)C2CCS(=O)(=O)C2)oc2cc(Br)ccc12 (centres undefined) | · | · | · | · | 1 | ·
CN1CCc2c(sc3c2C(=O)NC(c2cccs2)N3)C1 (centres undefined) | 36% | 35* | 66% | 34* | -16 | 7%
COc1ccccc1C1CC(c2ccccc2)=NN1C(=S)Nc1ccccc1 (centres undefined) | ? | 5 | 3.3µM* | 14 | 86 | ?
O=C1CN(C(=O)c2cc3ccccc3o2)c2ccccc2N1 | ? | 42* | 14% | 18* | -21 | 7%
CCC1(CC)NC(=O)N(CC(=O)OCC(=O)Nc2sccc2C#N)C1=O | 0% | -3 | ? | 0 | -4 | 4%

Screening data from PubChem BioAssay.
